Each structure is given as a SMILES string. Compounds without any hit were thinned out: in the full panel of roughly 79,000, 15% have a hit. Calls of active or inactive are those of the source. Rule as the data show it: active = growth inhibition above about 70%; inactive = the rest.

The source of these data is PubChem BioAssay (NCI).

A short description of the first test: NCI Yeast Anticancer Drug Screen. Data for the rad50 strain (AID 155).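 Also: 0% = growth of vehicle-only cultures of the same strain.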 The conditions noted are these: S. cerevisiae rad50 strain growth inhibition; at 50.0 µM; active compounds read high. Summed up: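 Inhibition values express reduced yeast growth in compound-treated cultures relative to vehicle-treated controls.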
`c1ccc(B2OCC(C3OB(c4ccccc4)OC4COB(c5ccccc5)OC43)O2)cc1` (stereo not given): the growth inhibition was 32.5% (inactive).

Consider `Cn1c(=O)c(-c2ccccc2)cc2ccccc21`, for which the growth inhibition is -9.9% (inactive).

For `CCOC(=O)c1ccc(-c2ccccc2)cc1`, the growth inhibition was -44.2% (inactive).

On to `N#Cc1c(N)c(C(=O)O)nn(-c2cccc(C(F)(F)F)c2)c1=O`, for which the growth inhibition was -8.95% (inactive).

As to `O/N=C1/CCCCCC1NO` (stereo not given), the growth inhibition is -23.8% (inactive).

As for `NCCC1([N+](=O)[O-])CCNCC1`, the growth inhibition was 1.9% (inactive).

Consider `O=C(NCc1ccccc1)C1C2C=CC(C2)C1C(=O)NCc1ccccc1` (stereo not given), for which the growth inhibition was -6.65% (inactive).

With `Nc1ccc[nH]c1=O`, the growth inhibition is 15.7% (inactive).

Consider `CC(C)(C)c1ccc(OCCCl)c(Cl)c1`, for which the growth inhibition is 2.35% (inactive).

In the case of `COC(=O)c1cc(C)cc(N(c2ccccc2[N+](=O)[O-])S(=O)(=O)c2ccc(C)cc2)c1C`, the growth inhibition was 15.9% (inactive).

Turning to `Cc1ccc(N=c2cc(-c3ccccc3)oc3ccccc23)cc1`, the growth inhibition was 11.9% (inactive).

Take `COc1cc(C)c(C(=O)c2ccccc2NS(=O)(=O)c2ccc(C)cc2)cc1OC`: the growth inhibition was 7.6% (inactive).

Take `C[n+]1nc([O-])oc1-c1ccccc1`: the growth inhibition was 4.5% (inactive).

On to `Cn1ncc2c(=O)[nH]c(=S)[nH]c21`, for which the growth inhibition was -9.6% (inactive).

On to `Cc1ccc(S(=O)(=O)C(Sc2ccccc2)=S=NC(C)(C)C)cc1`, for which the growth inhibition was 89.8% (active).

`Cc1ccc(NC(=O)CCc2nnc3s/c(=C\c4cccc([N+](=O)[O-])c4)c(=O)n23)cc1`: the growth inhibition was -31.4% (inactive).

Regarding `CCOc1c(N=Nc2ccccc2C)c(-c2ccccc2)nn1C(N)=S`, the growth inhibition was 8.25% (inactive).

For `C(=N\N1CCN(/N=C/c2ccc3ccccc3n2)CC1)/c1ccc2ccccc2n1`, the growth inhibition is 38.1% (inactive).

In the case of `NC(=S)c1ccccn1`, the growth inhibition is 18.6% (inactive).

Regarding `CC(=O)CCCCCCCCCCCCCC(C)=O`, the growth inhibition was -18.1% (inactive).

Regarding `CCOC(=O)/C=C/C(=O)O.[Cu+2]`, the growth inhibition was 5.2% (inactive).

Regarding `CCCCCCC1OCCC(C)O1` (stereo not given), the growth inhibition was 7.6% (inactive).

Turning to `O=C(O)c1c(Br)c(Br)c(Br)c(Br)c1C(=O)Nc1ccc(Cl)cc1C(F)(F)F`, the growth inhibition was 1.35% (inactive).

On to `Cc1cc(C)nc(N)n1`, for which the growth inhibition was 0.25% (inactive).

`C(=NCc1ccccc1)c1ccccc1-c1ccccc1C=NCc1ccccc1`: the growth inhibition is 98% (active).

For the molecule `CC(C)CCCC(C)C1CCC2C3CC(=O)C4C=CCCC4(C)C3CCC12C` (stereo not given), the growth inhibition was 39.1% (inactive).

Regarding `O=C(CC(=O)C(=O)CC(=O)OCc1ccccc1)OCc1ccccc1`, the growth inhibition is 15% (inactive).

On to `CCOc1c(N=Nc2ccccc2Cl)c(-c2ccccc2)nn1C(N)=S`, for which the growth inhibition was 6.75% (inactive).

Take `Brc1nccs1`: the growth inhibition is -21.9% (inactive).

On to `Cc1ccc(S/C=C/C(=O)Nc2ccccc2)cc1`, for which the growth inhibition is -10.8% (inactive).

With `c1ccc2c(c1)ncc1cc3c(cc12)[nH]c1ccccc13`, the growth inhibition is 40.9% (inactive).

In the case of `Nc1nc(SCc2ccccc2)c2ncn(C3CC(O)C(CO)O3)c2n1` (stereo not given), the growth inhibition is 0.05% (inactive).

As to `S=C1SCN(c2ccc3c(c2)OCO3)CN1c1ccc2c(c1)OCO2`, the growth inhibition is -24.4% (inactive).

Take `C[Si](C)(CNCCN)O[Si](C)(C)CNCCN`: the growth inhibition is 6.3% (inactive).

`O=C(CCC(CCC(=O)c1ccccc1)[N+](=O)[O-])c1ccccc1`: the growth inhibition was 3.15% (inactive).

Regarding `Cc1nc(-c2ccccc2)oc1-c1ccccc1`, the growth inhibition was 8.6% (inactive).

Turning to `Clc1ccc(CSc2ccc3nncc(SCc4ccc(Cl)cc4Cl)c3c2)c(Cl)c1`, the growth inhibition was 36% (inactive).

As for `Cc1cc(C)c2c(SCc3ccc(Cl)cc3Cl)nc(N)nc2n1`, the growth inhibition is 31.8% (inactive).

In the case of `CCCCN1C(=O)c2cc(=O)[nH]c(O)c2C1C` (stereo not given), the growth inhibition was -19.4% (inactive).

Take `C1=C(c2ccccc2)CC(c2ccc(-c3ccccc3)cc2)=C1`: the growth inhibition was 6.9% (inactive).

A short description of another test: NCI Yeast Anticancer Drug Screen. Data for the mec2-1 strain (AID 157). As to conditions: S. cerevisiae mec2-1 strain, at 50.0 µM, active compounds read high. The essentials: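 Vehicle-treated cultures served as reference for growth inhibition of compound-exposed mec2-1 yeast.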
For `c1ccc(B2OCC(C3OB(c4ccccc4)OC4COB(c5ccccc5)OC43)O2)cc1` (stereo not given), the growth inhibition is -2.45% (inactive).

As for `Cn1c(=O)c(-c2ccccc2)cc2ccccc21`, the growth inhibition is -12.9% (inactive).

Regarding `CCOC(=O)c1ccc(-c2ccccc2)cc1`, the growth inhibition is -28.9% (inactive).

As for `N#Cc1c(N)c(C(=O)O)nn(-c2cccc(C(F)(F)F)c2)c1=O`, the growth inhibition is 1.7% (inactive).

Turning to `O/N=C1/CCCCCC1NO` (stereo not given), the growth inhibition is -24.1% (inactive).

As to `NCCC1([N+](=O)[O-])CCNCC1`, the growth inhibition was -7.2% (inactive).

With `O=C(NCc1ccccc1)C1C2C=CC(C2)C1C(=O)NCc1ccccc1` (stereo not given), the growth inhibition is -10.8% (inactive).

In the case of `Nc1ccc[nH]c1=O`, the growth inhibition is 4% (inactive).

In the case of `CC(C)(C)c1ccc(OCCCl)c(Cl)c1`, the growth inhibition was -2.45% (inactive).

On to `COC(=O)c1cc(C)cc(N(c2ccccc2[N+](=O)[O-])S(=O)(=O)c2ccc(C)cc2)c1C`, for which the growth inhibition was -9.35% (inactive).

`Cc1ccc(N=c2cc(-c3ccccc3)oc3ccccc23)cc1`: the growth inhibition is -1.25% (inactive).

On to `COc1cc(C)c(C(=O)c2ccccc2NS(=O)(=O)c2ccc(C)cc2)cc1OC`, for which the growth inhibition was -0.7% (inactive).

Consider `C[n+]1nc([O-])oc1-c1ccccc1`, for which the growth inhibition was 3.05% (inactive).

As for `Cn1ncc2c(=O)[nH]c(=S)[nH]c21`, the growth inhibition is -4.4% (inactive).

For the molecule `Cc1ccc(S(=O)(=O)C(Sc2ccccc2)=S=NC(C)(C)C)cc1`, the growth inhibition was 81.5% (active).

For the molecule `Cc1ccc(NC(=O)CCc2nnc3s/c(=C\c4cccc([N+](=O)[O-])c4)c(=O)n23)cc1`, the growth inhibition was -8.45% (inactive).

As for `CCOc1c(N=Nc2ccccc2C)c(-c2ccccc2)nn1C(N)=S`, the growth inhibition is 6.85% (inactive).

On to `C(=N\N1CCN(/N=C/c2ccc3ccccc3n2)CC1)/c1ccc2ccccc2n1`, for which the growth inhibition was 13.1% (inactive).

On to `NC(=S)c1ccccn1`, for which the growth inhibition is 11.4% (inactive).

Turning to `CC(=O)CCCCCCCCCCCCCC(C)=O`, the growth inhibition is -5.1% (inactive).

Consider `CCOC(=O)/C=C/C(=O)O.[Cu+2]`, for which the growth inhibition was -14.3% (inactive).

For `CCCCCCC1OCCC(C)O1` (stereo not given), the growth inhibition was 5.95% (inactive).

As to `O=C(O)c1c(Br)c(Br)c(Br)c(Br)c1C(=O)Nc1ccc(Cl)cc1C(F)(F)F`, the growth inhibition was 10.1% (inactive).

With `Cc1cc(C)nc(N)n1`, the growth inhibition was 0.35% (inactive).

As to `C(=NCc1ccccc1)c1ccccc1-c1ccccc1C=NCc1ccccc1`, the growth inhibition was 98.7% (active).

On to `CC(C)CCCC(C)C1CCC2C3CC(=O)C4C=CCCC4(C)C3CCC12C` (stereo not given), for which the growth inhibition is 19.5% (inactive).

As for `O=C(CC(=O)C(=O)CC(=O)OCc1ccccc1)OCc1ccccc1`, the growth inhibition was -19.9% (inactive).

With `CCOc1c(N=Nc2ccccc2Cl)c(-c2ccccc2)nn1C(N)=S`, the growth inhibition was 16.9% (inactive).

For the molecule `Brc1nccs1`, the growth inhibition was -21.4% (inactive).

For `Cc1ccc(S/C=C/C(=O)Nc2ccccc2)cc1`, the growth inhibition is 13.4% (inactive).

As to `c1ccc2c(c1)ncc1cc3c(cc12)[nH]c1ccccc13`, the growth inhibition is 7.5% (inactive).

Turning to `Nc1nc(SCc2ccccc2)c2ncn(C3CC(O)C(CO)O3)c2n1` (stereo not given), the growth inhibition is -1.2% (inactive).

Take `S=C1SCN(c2ccc3c(c2)OCO3)CN1c1ccc2c(c1)OCO2`: the growth inhibition is -33.9% (inactive).

`C[Si](C)(CNCCN)O[Si](C)(C)CNCCN`: the growth inhibition was -18.8% (inactive).

For the molecule `O=C(CCC(CCC(=O)c1ccccc1)[N+](=O)[O-])c1ccccc1`, the growth inhibition is -10.8% (inactive).

Take `Cc1nc(-c2ccccc2)oc1-c1ccccc1`: the growth inhibition was -1.5% (inactive).

Consider `Clc1ccc(CSc2ccc3nncc(SCc4ccc(Cl)cc4Cl)c3c2)c(Cl)c1`, for which the growth inhibition was 5.8% (inactive).

With `Cc1cc(C)c2c(SCc3ccc(Cl)cc3Cl)nc(N)nc2n1`, the growth inhibition was 12.3% (inactive).

For the molecule `CCCCN1C(=O)c2cc(=O)[nH]c(O)c2C1C` (stereo not given), the growth inhibition was 6.35% (inactive).

For `C1=C(c2ccccc2)CC(c2ccc(-c3ccccc3)cc2)=C1`, the growth inhibition was 1.15% (inactive).
